Over roughly 9,900 sequences, “r (bound/input frequency ratio)” has its median near 0.7; the highest 2% begin near 6.5. This excerpt belongs to a sample that is enriched for the highest values.
B1: ENSMUSG00000031028.261|Tub (ssRNA)
RNA: GGGAGUUCUACAGUCCGACGAUCGCUUCGAUAUCCGCAUGCUACCAGAGGGAAGCAAAGAGCAUUUAGACAUUGCUUUUUGCUUUGAAAUAGAUAUGUUUGGAAACGCUAAGUAGAAGUUUAAAAAGUAGAGUCAUGUAGAGUCAUGCUUUGAAUAUGUGGGUCAUGCUUUAGAUAUGAAGAGGCUAUGCAGGUAAGGAGGCUGGAUUGAUGUAAAUGGAAGUAGUACUUUAAGAAAGCUCUAGAUUUCCCAGGUUGGACACUCGACGAAAGGCACACCUGCUGCAGCAGGUUCUGACACACCCUCUUGCGGUCGCACUAGUGUGGAAUUCUCGGGUGUCAAGG
B2: ENSMUSG00000043670.150|Diras1|4:8;157:162;227:231 (ssRNA)
RNA: GGGAGUUCUACAGUCCGACGAUCGCUUCGAUAUCCGCAUGCUAGGACACACGAGUGGCUGCCUGGACACUGCCCACCUGGACACCAGCCUUCUGCUGAGAUAGAGACCUUGGCACAGUGGCACCUCGACAGCCACCCCGACUGGGGGUUUGGGGUGCUGAGGGUGGGGUGCCCAGCUGAGAGUCUAUCAGCAAAGUCCCACACACCGGUGAUAGGACUAGUGGCUGCUGCCCUAGGGCUCUGACAGAAUCUGAGCCUCUUUGCUGGUCAACACAACUCUGGAGACUGUCCCCCAUGUCUGCCCCUCUUGCGGUCGCACUAGUGUGGAAUUCUCGGGUGUCAAGG
B3: ENSMUSG00000034801.46|Sos2 (ssRNA)
RNA: GGGAGUUCUACAGUCCGACGAUCGCUUCGAUAUCCGCAUGCUACCACCCGCCACUGUAUAGACUGCCUCUGCUGGAAAAUGCAGAAACUCCUCAAUGACCUUGGCCAUAUGUAGUCAUUGACACUGGAAUAGUAUUUGUAAAGGUUUUUAAUUUAUUCAAAAAGACAUAGUAUUUUAGUACUUUUUACAGAAAUGCUACUGAUUAAAUAAGCUCUUAAGAAUUAGUAAACUUGUUGGAUGGCAGUGGCCCACAGCUGUAAUCCCAGCACCCUGGUUGCAGGGGCAGGUGGGCUUCAGGGUUUGCUCUUGCGGUCGCACUAGUGUGGAAUUCUCGGGUGUCAAGG
B4: ENSMUSG00000043670.73|Diras1 (ssRNA)
RNA: GGGAGUUCUACAGUCCGACGAUCGCUUCGAUAUCCGCAUGCUAACACACUGGAGGUUUGAUCCCUGUGGAUCUGAAAACAGGGACCUGGCUAAGGAACUGCUCAUCCCAGUCAGGCCCAGAGAGGUUACCUUGCCUCUCCAUCUCUGUCCCUGUGUGCCCAGCCAUGCCCACUGUCCCUGUCCCUCACAUUCUAUCACUGUGACCUCUGGGGAGUGCCCAUUGACCUCAUCUUCCUUCACUAAUAUCUUAUUUCUUUCACCUGAUCCUGUCCUUUCCCCGUGACCUCUGACCUGUGGCCUUCCCUCUUGCGGUCGCACUAGUGUGGAAUUCUCGGGUGUCAAGG

target: TDP-43 (Homo sapiens, UniProt Q13148 1-414); experiment: RNA Bind-n-Seq with designed 260-mer pool; 25 mM Tris-HCl, 150 mM KCl, 3 mM MgCl2, BSA (printed 500 mg/mL), 20 units/mL SUPERase IN; pH not stated; 500 nM RNA pool, 1 h, 4 C; TDP-43 5, 50, 500 nM; high values mean tight binding; settings: protein: recombinant; tags: SBP (GST cleaved off with PreScission; pGEX-GST-SBP)
Sequence (Q13148 whole entry): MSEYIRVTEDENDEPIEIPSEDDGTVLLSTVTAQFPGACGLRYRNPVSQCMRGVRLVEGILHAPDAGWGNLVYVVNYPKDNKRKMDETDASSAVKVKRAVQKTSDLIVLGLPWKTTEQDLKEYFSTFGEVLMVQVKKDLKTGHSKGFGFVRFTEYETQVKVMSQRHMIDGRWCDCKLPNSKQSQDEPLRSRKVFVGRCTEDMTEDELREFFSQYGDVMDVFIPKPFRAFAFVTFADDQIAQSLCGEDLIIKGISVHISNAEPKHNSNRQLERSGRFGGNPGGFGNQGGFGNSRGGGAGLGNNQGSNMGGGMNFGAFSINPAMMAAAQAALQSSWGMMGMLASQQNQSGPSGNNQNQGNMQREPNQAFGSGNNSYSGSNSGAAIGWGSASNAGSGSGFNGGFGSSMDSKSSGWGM
Method in brief: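 In 25 mM Tris-HCl, 150 mM KCl, 3 mM MgCl2, BSA and SUPERase IN, 500 nM of an in vitro-transcribed 260-nt 3′ UTR oligo pool was incubated for 1 h at 4 °C with SBP-tagged TDP-43 (5, 50 or 500 nM) captured on streptavidin beads. RNA remaining after washes was biotin-eluted, reverse transcribed, PCR-amplified and sequenced. Binding, R, is the bound-sample abundance of each oligo, normalized to mapped reads, divided by its abundance in input. Each duplicate used a separate, independent protein batch.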

| Binder | binding signal |
| --- | --- |
| B1 | 2.37 R (bound/input frequency ratio) |
| B2 | 1 R (bound/input frequency ratio) |
| B3 | 0.116 R (bound/input frequency ratio) |
| B4 | 2.54 R (bound/input frequency ratio) |

From article PMC12864922, “TDP-43 directly inhibits mRNA accumulation in neurites through modulation of mRNA stability”
